# About 83,000 compounds went through this panel and 20% of them were active in at least one assay; those are over-represented in the sample as a whole.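 Activity criterion: percent growth below 10, measured after cells in 96-well plates were exposed to a single compound concentration for 48 hours.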 Calls of active or inactive are those of the source.
# Test system: HCT-116 colon
# Test: NCI-60 one-dose screen, 48 h (100 = growth as untreated, 0 = no growth, -100 = all killed)
# Settings: 10 µM
row,SMILES,growth
1,COc1cc(-c2nn(-c3cccc(NC(=O)CCN4CCN(c5ccccc5)CC4)c3)cc2-c2ccncc2)ccc1Cl,11.8% (inactive)
2,CCN(CC)CC(=O)N(CC)c1ccc(C)c(Cl)c1,98.7% (inactive)
3,Cc1cccc(N=Cc2ccccc2O)c1C,106% (inactive)
4,CCCCC1(O)CCCCC1,102% (inactive)
5,COc1ccc(/C=C2\CCCC3=C2N=C2SC(C)=CN2C3c2ccc(OC)cc2)cc1 (stereo unspecified),93.4% (inactive)
6,c1ccc(CSc2ncccc2-c2nnc(SCCN3CCOCC3)o2)cc1,108% (inactive)
7,C/C=C/C1=CN2C(=O)c3cc(OC4OC(C)C(NC)C(C)(O)C4O)c(C)c(O)c3N=C[C@@H]2C1 (stereo partly specified),1.59% (active)
8,C[C@]12CC[C@@H]3c4ccc(OS(=O)(=O)O)cc4CC[C@H]3[C@@H]1CC[C@@H]2NS(=O)(=O)c1ccc(-c2ccccc2)cc1,36.2% (inactive)
9,COc1ccc(/C(C#N)=C/c2ccccc2OC)cc1,18.1% (inactive)
10,COc1ccc(Cc2cnc(N)nc2N)cc1OC,99.8% (inactive)
11,Cc1cc(CC(C)CC(C)(C)C)n(O)c(=O)c1 (stereo unspecified) (tested in a mixture with another compound),22.9% (inactive)

# Test system: HCC-2998 colon
# Test: as above
# Settings: 10 µM
row,SMILES,growth
1,O=C(O)c1ccc(-n2cc(CNc3ccc(Cl)cc3)c(-c3ccccc3)n2)cc1,113% (inactive)
2,Cc1ccc(C(=O)C2C(=O)C3CCC2C3)cc1 (stereo unspecified),106% (inactive)
3,COc1cc2c(Nc3ccc(S(N)(=O)=O)cc3)ncnc2c(OC)c1OC,98.4% (inactive)
4,CN1CCN(CC(=O)Nc2cccc(-n3cc(-c4ccncc4)c(-c4ccc(Cl)c(O)c4)n3)c2)CC1,85.6% (inactive)
5,O=[N+]([O-])c1cccc(/C=N/NC(=S)NC23CC4CC(CC(C4)C2)C3)c1,103% (inactive)
6,CN1CCN(c2cc3c(cc2F)c(=O)c(C(=O)O)cn3-c2ccc(F)cc2)CC1,106% (inactive)
7,O=C(CN1CCN(C(=O)c2ccccc2)CC1)Nc1ccccc1SCc1ccccc1,93.6% (inactive)
8,Clc1ccc2c(c1)C(N1CCNCC1)=Nc1ccccc1O2,-25.4% (active)
9,CCOC(=O)c1cc(C(=O)c2cc(OC)c(OC)c(OC)c2)n2ncc3ccccc3c12,93.2% (inactive)
10,CC(=O)C1CCC2C3CC=C4CC(SC(=N)N)CCC4(C)C3CCC12C (stereo unspecified),-52.3% (active)
11,COc1cc2c(Nc3ccc(-c4ccc(N)cc4)cc3)ncnc2c(OC)c1OC,4.99% (active)
12,C#C[C@]1(O)CCC2C3CCc4cc(OC5CCCC5)ccc4C3CC[C@@]21C (stereo partly specified),74.1% (inactive)
13,Cc1cc(SC#N)cc(C(C)(C)C)c1O,109% (inactive)
14,Cc1cc(CCNC=O)c(C)c2c1sc1ccccc12,104% (inactive)
15,CO[C@H]1CC(O[C@@H]2/C(C)=C/C[C@@H]3C[C@@H](C[C@]4(C=C[C@H](C)[C@@H](C5CCCCC5)O4)O3)OC(=O)[C@@H]3C=C(C)[C@@H](O)[C@H]4OC/C(=C\C=C\[C@@H]2C)[C@]43O)O[C@@H](C)C1O[C@H]1C[C@H](OC)[C@@H](O)[C@H](C)O1 (stereo partly specified),-92.3% (active)
16,CCN(CC)c1ccc(/C=C2\SC(=O)C(Nc3nnc(-c4cccnc4SCc4ccccc4)o3)C2=O)cc1 (stereo unspecified),4.15% (active)
17,O=C(N/N=C/c1ccc([N+](=O)[O-])cc1)c1ccccc1Nc1cccc(C(F)(F)F)c1,99.5% (inactive)
18,CC(=O)[C@H]1CC[C@]2(C)[C@@H]1CC[C@@H]1[C@@]3(C)CC(CCC#N)(CCC#N)C(=O)C(C)(C)[C@@H]3CC[C@]12C,100% (inactive)
19,Cc1cc(CSc2ccccc2C(=O)N2CC=C(c3ccccc3)CC2)on1,93.3% (inactive)
20,N#Cc1ccc(C(=O)CSc2nccc(Nc3ccc(C(=O)O)cc3)n2)cc1,100% (inactive)

row,SMILES,growth
1,COc1ccc2nc3cc(Cl)ccc3c(Nc3cc(CN4CCCC4)c(O)c(CN4CCCC4)c3)c2n1,-31.8% (active)
2,O=C(N/N=C/c1ccc(Cl)cc1)c1ccc(Cc2n[nH]c(=O)c3cccnc23)cc1,89.8% (inactive)
3,O=S(=O)(Oc1ccc(-c2ccc3sccc3c2)cc1)c1ccc(F)cc1,86.8% (inactive)
4,CNC(=O)c1c(I)c(NC(C)=O)c(I)c(C(=O)O)c1I,106% (inactive)
5,C/C(=N\O)c1ccc(NC(=O)CSc2nnc(-c3ccccc3)n2-c2ccccc2)cc1,91.1% (inactive)
6,COc1ccc(/C=C2/SC(=S)NC2=O)c(OC)c1OC,82.3% (inactive)
7,C[C@]12CC[C@@H]3c4ccc(O)cc4CC[C@H]3[C@@H]1CC[C@@H]2NS(=O)(=O)c1ccc(C(F)(F)F)cc1,60.4% (inactive)
8,NS(=O)(=O)c1ccc(Br)cc1,108% (inactive)
9,CNS(=O)(=O)Oc1ccc(-c2ccc3occc3c2)cc1,96.5% (inactive)
10,COc1cc(-c2nn(-c3cccc(NC(=O)CCN4CCN(c5ccccc5)CC4)c3)cc2-c2ccncc2)ccc1Cl,28.5% (inactive)
11,CCN(CC)CC(=O)N(CC)c1ccc(C)c(Cl)c1,102% (inactive)
12,Cc1cccc(N=Cc2ccccc2O)c1C,104% (inactive)
13,CCCCC1(O)CCCCC1,103% (inactive)
14,COc1ccc(/C=C2\CCCC3=C2N=C2SC(C)=CN2C3c2ccc(OC)cc2)cc1 (stereo unspecified),111% (inactive)
15,c1ccc(CSc2ncccc2-c2nnc(SCCN3CCOCC3)o2)cc1,116% (inactive)
16,C/C=C/C1=CN2C(=O)c3cc(OC4OC(C)C(NC)C(C)(O)C4O)c(C)c(O)c3N=C[C@@H]2C1 (stereo partly specified),-56.7% (active)
17,C[C@]12CC[C@@H]3c4ccc(OS(=O)(=O)O)cc4CC[C@H]3[C@@H]1CC[C@@H]2NS(=O)(=O)c1ccc(-c2ccccc2)cc1,80.9% (inactive)
18,COc1ccc(/C(C#N)=C/c2ccccc2OC)cc1,50.2% (inactive)
19,COc1ccc(Cc2cnc(N)nc2N)cc1OC,105% (inactive)
20,Cc1cc(CC(C)CC(C)(C)C)n(O)c(=O)c1 (stereo unspecified) (tested in a mixture with another compound),57.5% (inactive)
